# Compounds without any hit were thinned out: in the full panel of roughly 79,000, 15% have a hit. A number with no mark means an inactive call. Activity calls are given as the source filed them. No stated cut-off is given here; in the data, active means growth inhibition above about 70%; inactive means the rest.
# How the values were obtained:
# [1] = NCI Yeast Anticancer Drug Screen. Data for the rad52 strain (AID 147);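 further: 0% = growth of vehicle-treated control cultures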; settings: S. cerevisiae rad52 mutant growth inhibition, active compounds read high
# How it was run: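 The repair-mutant yeast strain was incubated with compounds, then growth was read and inhibition derived relative to vehicle.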
# [2] = NCI Yeast Anticancer Drug Screen. Data for the wt1 strain (AID 149);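 further: 0% = growth of vehicle-treated wt1 cultures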; settings: S. cerevisiae wt1 strain (SPY 50644) growth inhibition, active compounds read high
# How it was run: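 Readout: yeast growth inhibition, normalised to vehicle controls, in the wt1 strain exposed to test compounds.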
# [3] = NCI Yeast Anticancer Drug Screen. Data for the rad50EPP+ strain (AID 151);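 further: 0% = growth of vehicle-treated control cultures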; settings: S. cerevisiae rad50 mutant strain, active compounds read high
# How it was run: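 Vehicle-normalised growth inhibition; rad50EPP+ yeast strain, altered in DNA damage repair, compound-treated.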
# [4] = NCI Yeast Anticancer Drug Screen. Data for the mgt1 strain (AID 153); settings: S. cerevisiae mgt1 mutant growth inhibition, active compounds read high
# How it was run: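 Vehicle-normalized growth inhibition is determined in mgt1 yeast, a strain selected for a defined alteration in DNA repair or cell cycle control.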
# [5] = NCI Yeast Anticancer Drug Screen. Data for the rad50 strain (AID 155);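 further: 0% = growth of vehicle-only cultures of the same strain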; settings: S. cerevisiae rad50 strain growth inhibition, active compounds read high
# How it was run: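 Compounds were tested on a yeast strain with an engineered DNA damage repair alteration; the reported value is growth inhibition normalised to vehicle treatment.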
# [6] = NCI Yeast Anticancer Drug Screen. Data for the mec2-1 strain (AID 157); settings: S. cerevisiae mec2-1 strain, active compounds read high
# How it was run: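 Mutant yeast (mec2-1) grown with compound; growth inhibition relative to vehicle control reported.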
# [7] = NCI Yeast Anticancer Drug Screen. Data for the rad14 strain (AID 159);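 further: 0% = growth of vehicle-treated control cultures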; settings: S. cerevisiae rad14 strain growth inhibition, active compounds read high
# How it was run: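 Compound-treated yeast with a defined DNA-repair lesion; growth inhibition normalised to vehicle-treated cultures.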
# [8] = at 5.0 µM (retest, dose inferred, filed as 0.5)
# [9] = at 50.0 µM (retest, dose inferred, filed as 5.0)
smiles,measurement,setting,value
Cc1nc2ccc(N=NN(C)C)cc2[nH]1,growth inhibition,[1]; at 1.2 µM,11%
same,growth inhibition,[1]; at 3.7 µM,8%
same,growth inhibition,[1]; at 11.0 µM,3%
same,growth inhibition,[1]; at 33.0 µM,72% (active)
same,growth inhibition,[1]; at 100.0 µM,97% (active)
same,growth inhibition,[2]; at 1.2 µM,13%
same,growth inhibition,[2]; at 3.7 µM,6%
same,growth inhibition,[2]; at 11.0 µM,7%
same,growth inhibition,[2]; at 33.0 µM,25%
same,growth inhibition,[2]; at 100.0 µM,98% (active)
same,growth inhibition,[3]; at 1.2 µM,13%
same,growth inhibition,[3]; at 3.7 µM,14%
same,growth inhibition,[3]; at 11.0 µM,8%
same,growth inhibition,[3]; at 33.0 µM,51%
same,growth inhibition,[3]; at 100.0 µM,98% (active)
same,growth inhibition,[4]; at 1.2 µM,2%
same,growth inhibition,[4]; at 3.7 µM,3%
same,growth inhibition,[4]; at 11.0 µM,15%
same,growth inhibition,[4]; at 33.0 µM,99% (active)
same,growth inhibition,[4]; at 100.0 µM,99% (active)
same,growth inhibition,[5]; at 1.2 µM,22%
same,growth inhibition,[5]; at 3.7 µM,16%
same,growth inhibition,[5]; [8],-3%
same,growth inhibition,[5]; at 11.0 µM,15%
same,growth inhibition,[5]; at 33.0 µM,83% (active)
same,growth inhibition,[5]; [9],97% (active)
same,growth inhibition,[5]; at 50.0 µM,84% (active)
same,growth inhibition,[5]; at 100.0 µM,98% (active)
same,growth inhibition,[6]; at 1.2 µM,15%
same,growth inhibition,[6]; at 3.7 µM,21%
same,growth inhibition,[6]; [8],-9%
same,growth inhibition,[6]; at 11.0 µM,20%
same,growth inhibition,[6]; at 33.0 µM,98% (active)
same,growth inhibition,[6]; [9],98% (active)
same,growth inhibition,[6]; at 50.0 µM,91.3% (active)
same,growth inhibition,[6]; at 100.0 µM,98% (active)
same,growth inhibition,[7]; at 1.2 µM,4%
same,growth inhibition,[7]; at 3.7 µM,4%
same,growth inhibition,[7]; at 11.0 µM,12%
same,growth inhibition,[7]; at 33.0 µM,15%
same,growth inhibition,[7]; at 100.0 µM,97% (active)

# — PubChem BioAssay (NCI)
